Records with an inconclusive call do not appear. A call without a number means that no potency is given here. Values without a mark were called inactive. Activity calls are given as the source filed them. Calls come from the whole dose curve.

This test deals with D(2) dopamine receptor (Homo sapiens) (UniProt P14416). Kind of test: Dopamine D2 receptor (DRD2) small molecule agonists, cell-based qHTS assay (AID 1963594). Note: nearly all actives have a fitted effect of over 35% in size. The settings on record: HEK293-DRD2 cAMP HTRF, agonist mode, 30 min; series mostly up to 92.4 µM; activation: at the top concentration. From the text: National Center for Advancing Translational Sciences [NCATS]
Chain of D(2) dopamine receptor (Homo sapiens) (P14416 whole entry, looked up): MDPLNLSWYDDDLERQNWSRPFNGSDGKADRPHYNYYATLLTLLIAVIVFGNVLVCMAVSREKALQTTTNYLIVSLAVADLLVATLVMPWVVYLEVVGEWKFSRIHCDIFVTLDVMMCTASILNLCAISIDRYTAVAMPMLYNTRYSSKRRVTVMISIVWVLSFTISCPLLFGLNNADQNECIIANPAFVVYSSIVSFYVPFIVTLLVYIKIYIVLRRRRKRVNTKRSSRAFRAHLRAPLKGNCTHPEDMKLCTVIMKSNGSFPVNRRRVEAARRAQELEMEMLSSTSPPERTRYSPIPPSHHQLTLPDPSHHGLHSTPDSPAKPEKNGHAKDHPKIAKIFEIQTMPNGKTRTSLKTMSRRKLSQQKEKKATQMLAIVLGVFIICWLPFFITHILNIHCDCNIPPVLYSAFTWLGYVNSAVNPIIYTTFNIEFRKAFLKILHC
Division of Preclinical Innovation [DPI]
U.S. Environmental Protection Agency [EPA]
National Institutes of Environmental Health Sciences [NIEHS]
National Toxicology Program [NTP]
U.S. Food and Drug Administration [FDA]
DRD2 is the D2 subtype of the dopamine receptor, which is coupled to Gi subtype of G protein-coupled receptor. This G protein-coupled receptor inhibits adenylyl cyclase activity. The DRD2-HEK293 cell line stably expressing D2 dopamine receptor can be used for screening agonists and antagonists of interactions between D2 and its ligands. The Hek293-DRD2 cAMP assay is based on HTRF technology. It measures changes of cAMP accumulation in response to Gi coupled GPCR activation or inhibition.
Tox21 Assay Protocol Summary:
DRD2-Hek293 cells were dispensed at 600 cells/3uL/well in 1536-well white plates using a Multidrop Dispenser. After the assay plates were incubated at a 37 C/5% CO2 incubator for 24 h, 1 uL of Ro20-1724 at final concentration of 0.1 mM was transferred to the assay plate by a Flying Reagent Dispenser. Following Ro20-1724 addition, 23 nL of compound dissolved in DMSO, positive controls or DMSO only was added to the assay plates via Wako pintool station. The assay plates were incubated at room temperature for 10 min. Next, 1 uL of NKH477 at 200nM was added into the plates. After the assay plates were incubated at room temperature for an additional 30 min, 2.5 ul/well of cAMP-d2 and 2.5 ul/well of anti-cAMP-cryptate were added respectively into the assay plates using a Flying Reagent Dispenser. The plates were incubated at room temperature for 1 h. The fluorescence intensity in the plates was measured at 340 nm excitation and 665 & 620 nm emission by an Envision plate reader.
On the technique in general: In qHTS, concentration-response curves come from the screen itself.
For `COC(=O)[C@@H](N)CCCN/C(N)=N/[N+](=O)[O-]`, the “activation” value is 1.88% [at 42.5 µM].
On to `c1ccc(N=NNc2ccccc2)cc1`, for which the Potency entry is “inactive”.
`CN(C)C(=O)Nc1cccc(C(F)(F)F)c1`: the Potency entry was “inactive”.
The same measure, in the same setting: the result for `CCCCCCCC[N+](C)(CCCCCCCC)CCCCCCCC` reads “inactive”; that for `CC[N+](CC)(CC)CC`, “inactive”.
On the same count and under the same terms, the result for `O=C1C=CC(=O)C=C1` reads “inactive”.
Still for that read-out and setting: next, `O=C(O)CCl`: “inactive”; `Oc1cc(Cl)c(Cl)cc1Cl`: “inactive”.
`CCCC[n+]1cccc(C)c1`: the Potency result is “inactive”.
Still for that read-out and setting: next, `O=S(=O)(Oc1ccc(Cl)cc1)c1ccc(Cl)cc1`: “inactive”.
Take `C=C(C)[C@@H]1CC=C(C=O)CC1`: the “activation” value is -1.47%.
Consider `CCC12COCN1COC2`, for which the Potency result was “inactive”.
On to `CCCOC(=O)c1cncn1C(C)c1ccccc1` (stereo not given), for which the “activation” value was -0.32% [at 42.5 µM].
Take `CCNc1nc(Cl)nc(NC(C)C)n1`: the Potency entry was “inactive”.
As to `CC(C)C#N`, the Potency entry is “inactive”.
On to `C1CC2OC2CC1C1CO1` (stereo not given), for which the “activation” value is 0.904%.
For the compound `ClCC(Br)CBr` (stereo not given), the “activation” value was -0.592%.
`C[N+](C)(C)Cc1ccccc1`: the Potency entry was “inactive”.
The same measure, in the same setting: next, `C#C[C@]1(O)CC[C@H]2[C@@H]3CCC4=CC(=O)CC[C@]4(C)[C@H]3CC[C@@]21C`: “inactive”.
Same read-out and setting: next, `O=C(O)c1nc(Cl)ccc1Cl`: “inactive”; `CN1C(=O)CCS(=O)(=O)C1c1ccc(Cl)cc1` (stereo not given): “inactive”.
Take `CC1CC(CC2CCC(N)C(C)C2)CCC1N` (stereo not given): the “activation” value is -0.421%.
With `CCOC(=O)CC(SP(=S)(OC)OC)C(=O)OCC` (stereo not given), the “activation” value was -6.13% [at 42.5 µM].
As to `CNC(=O)Oc1cccc2c1OC(C)(C)O2`, the Potency result was “inactive”.
Turning to `CC(=O)CC(c1ccc(Cl)cc1)c1c(O)c2ccccc2oc1=O` (stereo not given), the “activation” value is 10.3%.
On the same count and under the same terms, next, `CCN(C)N=O`: 0.456%.
Consider `c1ccc2c(c1)oc1ccccc12`, for which the Potency entry is “inactive”.
In the case of `CCC(C)Cl` (stereo not given), the “activation” value is 0.161%.
For the compound `ClCc1cccnc1`, the Potency entry was “inactive”.
For the compound `CCCCCCCCCCCC[N+](C)(C)CCOc1ccccc1`, the Potency entry was “inactive”.
For `Oc1cc(Cl)ccc1Cl`, the Potency entry was “inactive”.
Take `Cc1ccccc1N`: the Potency entry is “inactive”.
Still for that read-out and setting: next, `CNc1cnn(-c2cccc(C(F)(F)F)c2)c(=O)c1Cl`: “inactive”; `Nc1ccc(Cc2ccc(N)cc2)cc1`: “inactive”.
For the compound `C=Cc1cccc(CCl)c1`, the “activation” value was -1.08% [at 240 µM].
With `CC(Cl)CCl` (stereo not given), the “activation” value was 0.0721%.
Consider `CNC(=O)Oc1ccccc1OC(C)C`, for which the “activation” value is 0.17%.
Turning to `C=CCO`, the Potency result is “inactive”.
Still for that read-out and setting: the result for `O=C(O)c1ccccn1` reads “inactive”.
Regarding `CC1CN1` (stereo not given), the “activation” value is 4.09%.

The record behind these values is PubChem BioAssay (Tox21).
